Measurements published in PubChem BioAssay (EPA / NIEHS).
Results filed as inconclusive are left out. The source made the active and inactive calls. Rule for the calls: active = hit-call score of the fitted dose curve at least 0.9, where 1 is the maximum; inconclusive = response in the unintended direction; inactive = score below 0.9.

Target: Estrogen-related receptor gamma (Homo sapiens) (UniProt P62508)
Assay: ATG_ERRg_TRANS: Attagene TRANS-FACTORIAL HepG2 Assay for human Estrogen-Related Receptor gamma (ERRg) (AID 2282977);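 note: hits increase reporter signal over DMSO so potencies reflect activators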
Conditions: HepG2 Attagene TRANS reporter, ERRg transactivation
How it was run: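 Exogenous NR-Gal4 chimera activity was assessed in HepG2 cells bearing transfected GAL4-UAS reporters. After 24 h dosing, total RNA underwent RT-PCR, fluorescent primer extension and HpaI digestion before capillary electrophoresis, with gain of signal scored against DMSO.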

Sequence of Estrogen-related receptor gamma (Homo sapiens) (P62508 whole entry, looked up): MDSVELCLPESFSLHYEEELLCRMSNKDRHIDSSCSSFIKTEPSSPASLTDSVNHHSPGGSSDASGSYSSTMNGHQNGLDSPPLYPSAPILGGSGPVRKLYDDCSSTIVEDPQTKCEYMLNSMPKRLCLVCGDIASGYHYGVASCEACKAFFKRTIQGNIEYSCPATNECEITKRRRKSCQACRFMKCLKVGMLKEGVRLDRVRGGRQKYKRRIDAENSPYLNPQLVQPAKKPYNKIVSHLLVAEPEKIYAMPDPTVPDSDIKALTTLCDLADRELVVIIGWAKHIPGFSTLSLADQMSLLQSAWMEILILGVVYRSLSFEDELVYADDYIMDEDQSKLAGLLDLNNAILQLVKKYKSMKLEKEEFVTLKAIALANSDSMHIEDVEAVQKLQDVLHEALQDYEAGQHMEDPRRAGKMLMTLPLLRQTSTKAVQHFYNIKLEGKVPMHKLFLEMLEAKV

outcome, inactive:
CCOC=O, O=C1C=CC(=O)N1c1cccc(N2C(=O)C=CC2=O)c1, Brc1cc(Br)c(Oc2c(Br)cc(Br)c(Br)c2Br)cc1Br, CC1CCC(C(=O)O)CC1 (stereo not given), CCCCC(CC)C(=O)OCCOCCOCCOCCOC(=O)C(CC)CCCC (stereo not given), FC(F)=C(F)C(F)(F)C(F)(F)C(F)(F)C(F)F, O=C(c1cc(O)c(O)c(O)c1)c1ccc(O)c(O)c1O, COc1ccccc1NC(=O)c1cc2ccccc2cc1O, CCCCc1oc2ccccc2c1C(=O)c1cc(I)c(OCCN(CC)CC)c(I)c1, O=CC(F)(F)C(F)(F)C(F)(F)C(F)F, FC1(F)C=CC(F)(F)C1(F)F

Target: Glucocorticoid receptor (Homo sapiens) (UniProt P04150)
Assay: ATG_GR_TRANS: Attagene TRANS-FACTORIAL HepG2 Assay for human Glucocorticoid Receptor (GR) (AID 2282978);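 note: activators score as hits since higher reporter transcript over DMSO is fitted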
Conditions: HepG2 Attagene TRANS GR reporter, mRNA transcription
How it was run: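 Reporter transcript levels, detected by fluorescence after RT-PCR and capillary electrophoresis, served as the endpoint. HepG2 cells bearing transfected GAL4-UAS reporters responsive to NR-GAL4 chimeras were incubated with compound 24 h; DMSO defined baseline.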

Sequence of Glucocorticoid receptor (Homo sapiens) (P04150 whole entry, looked up): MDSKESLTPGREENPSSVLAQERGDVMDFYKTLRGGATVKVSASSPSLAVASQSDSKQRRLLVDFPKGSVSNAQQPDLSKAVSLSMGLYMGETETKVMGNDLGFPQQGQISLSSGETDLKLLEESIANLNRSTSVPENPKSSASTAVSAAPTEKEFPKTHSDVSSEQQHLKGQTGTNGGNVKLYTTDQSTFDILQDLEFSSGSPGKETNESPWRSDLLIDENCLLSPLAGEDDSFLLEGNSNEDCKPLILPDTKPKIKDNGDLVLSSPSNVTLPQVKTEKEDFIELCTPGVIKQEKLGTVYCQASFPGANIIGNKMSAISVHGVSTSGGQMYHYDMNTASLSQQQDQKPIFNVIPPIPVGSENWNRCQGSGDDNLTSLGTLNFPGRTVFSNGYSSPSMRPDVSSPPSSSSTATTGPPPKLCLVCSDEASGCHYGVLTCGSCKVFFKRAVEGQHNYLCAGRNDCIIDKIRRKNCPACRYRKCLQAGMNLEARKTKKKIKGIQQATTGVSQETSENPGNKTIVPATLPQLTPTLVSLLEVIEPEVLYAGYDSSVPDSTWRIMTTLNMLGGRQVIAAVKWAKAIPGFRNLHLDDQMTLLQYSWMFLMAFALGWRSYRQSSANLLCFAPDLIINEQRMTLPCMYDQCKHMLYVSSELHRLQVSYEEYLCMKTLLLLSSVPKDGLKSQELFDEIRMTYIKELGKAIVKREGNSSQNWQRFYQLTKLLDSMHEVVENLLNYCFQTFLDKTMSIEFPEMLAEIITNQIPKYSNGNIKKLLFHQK

outcome, inactive:
COC1=CC(=O)C[C@@H](C)[C@]12Oc1c(Cl)c(OC)cc(OC)c1C2=O, O=C(F)C(F)(F)C(F)(F)C(F)(F)C(F)F, O=C1Cc2ccccc2N1c1c(Cl)cccc1Cl, Brc1cc(Br)c(Oc2c(Br)cc(Br)c(Br)c2Br)cc1Br, CCCCCCCCC1CCC(=O)O1 (stereo not given), CC1CCC(C(=O)O)CC1 (stereo not given), N=C(N)c1ccc(OCCCCCOc2ccc(C(=N)N)cc2)cc1, O=P(O)(O)CCC(F)(F)C(F)(F)C(F)(F)C(F)(F)C(F)(F)C(F)(F)F, CCc1ccccc1O, O=CC(F)(F)C(F)(F)C(F)(F)F, O=C(c1cc(O)c(O)c(O)c1)c1ccc(O)c(O)c1O, CCCCc1oc2ccccc2c1C(=O)c1cc(I)c(OCCN(CC)CC)c(I)c1, CC(=O)Nc1ccc(S(N)(=O)=O)cc1, c1cc[nH]c1, O=CC(F)(F)C(F)(F)C(F)(F)C(F)F, FC1(F)C=CC(F)(F)C1(F)F, Oc1ccc(Cc2ccccc2O)cc1, CCCCN(C)C, O=C(O)CCC(F)(F)C(F)(F)C(F)(F)C(F)(F)C(F)(F)C(F)(F)F
